Screening data as filed in PubChem.
Pf Dd2 inh: qHTS Primary assay for Inhibitors of Plasmodium falciparum Dd2 growth in vitro. P. falciparum Dd2 growth, SYBR Green, 72 h. hit rate 4.3% among 120,000. Potency, µM (highest dose often 28.9 µM), inactives show top-dose activity, negative = inhibition, hits mostly inhibitors. AID 1347417, 2020; active = well fitted inhibition curve with a large enough effect;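 note: plate controls were DMSO vehicle for no effect and reference drug for full effect; nearly all actives have a fitted effect of over 65% in size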
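Infected erythrocytes (Dd2, 0.3% parasitemia, 2.5% hematocrit final) are added to compound in RPMI-1640/Albumax II medium, grown 72 h at 37C in low oxygen, then lysed with saponin/Triton-X containing SYBR Green and read by fluorescence.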
An asterisk follows results filed as active; i = inactive; [ ] = dose if it differs, or a comment. The entries come from a sample that favours hits as a whole. Potency is the fitted concentration of half-maximal effect.

SMILES | Pf Dd2 inh
CCc1ccc(C2c3c(-c4ccccc4O)n[nH]c3C(=O)N2Cc2ccncc2)cc1 (configuration not stated) | 8.9µM*
Cc1ccccc1Cn1cc(-c2ccncc2)cc1C(=O)O | i
O=C(C1CCCCC1)N1CC(c2nnc(-c3ccncc3)o2)C2(CCOCC2)C1 (configuration not stated) | -4%
O=C(NCCC1=CCCCC1)c1ccc2c(c1)N(Cc1ccccc1F)C(=O)c1ccccc1S2=O (configuration not stated) | 13µM*
COc1ccc(C2Cn3nnc(-c4nc(-c5cccnc5)no4)c3CO2)cc1 (configuration not stated) | -3%
CS(=O)(=O)N1CCC2(CC1)CC(c1ccccc1)C(=O)N(C1CC1)C2 (configuration not stated) | -13%
CCCN(CCC)CCCNC(=O)c1cc2c(=O)n(C)c3ccccc3c2s1 | 10µM*
Cc1ccc(OCC(=O)c2ccc3c(c2)N(CCCC(=O)N2CCOCC2)C(=O)CO3)cc1C | i
CCc1cn(C[C@H](NC2CCOCC2)C(=O)O)c(=O)[nH]c1=O | 14%[44.1 µM]
COc1ccc(CN2Cc3cc(NC(=O)c4ccc5c(c4)OCO5)ccc3OC(C)C2=O)cc1 (configuration not stated) | -7%
Cc1nnsc1C(=O)N[C@H]1CCN(C(=O)c2cccn2C)[C@H](C(=O)N[C@H](Cc2ccccc2)C(N)=O)C1 | -1%
CNC(=O)C(C)N(C)C(=O)c1coc(CN2CCN(c3ccccc3F)CC2)n1 (configuration not stated) | 19%
O=C(NCc1ccc(F)cc1F)C1CCCN(c2cn[nH]c(=O)c2)C1 (configuration not stated) | 3%
COc1cccc(N2C(=O)NC(=NC3CCCCC3)C23CCN([S+](C)(=O)[O-])C3)c1 (configuration not stated) | 9%
CNC(C)c1ccccc1 (configuration not stated) | -18%[44.1 µM]
COC(=O)c1ccc(Cl)cc1NC(=O)N1CCC(CN2CCC(C)CC2)CC1 | 10µM*
O=C(N[C@H]1CCN2C(=O)N(c3ccc(F)c(Cl)c3)C(=O)[C@@H]2C1)c1cccs1 | i
CN1CCN(c2nc3c(c(=O)[nH]2)CCN(Cc2ccccc2Br)CC3)CC1 | i[5.79 µM]
COC(=O)[C@@H]1Cc2c([nH]c3ccccc23)[C@H]2C[C@@H](NCc3cccnc3)C[C@@H](c3ccc(F)c(F)c3)N21 | -12%
FC(F)(F)Oc1cccc(CN2CCNc3cc(Nc4cccnc4)ncc3C2)c1 | 5µM*
COC1CCC12CCN(C(=O)Nc1ccccc1)CC2 (configuration not stated) | -15%
Cc1c(C(=O)OCC2CCCCC2)[nH]c2c1C(=O)CC(c1ccc(Cl)cc1)C2 (configuration not stated) | 3%
O[C@@H]1C[C@@H](c2nc(-c3ccc4c(c3)OCO4)no2)N(Cc2ccccc2)C1 | i
Cc1ccc(Cl)cc1N1CCN(C(=O)c2cc3c(=O)n(C)c4ccccc4c3s2)CC1 | 32%[5.79 µM]
O=C(NCC1CC1)c1cccc(OC2CN(C3CCOCC3)C2)c1 | i
SMILES | Pf Dd2 inh
CN(Cc1cnccn1)C(=O)C1CCCN(C2CCN(C(=O)C3CC3)CC2)C1 (configuration not stated) | 4%
O=S(=O)(c1ccc(C(F)(F)F)cc1)N1CCCC(Cn2cnc3cccnc32)C1 (configuration not stated) | i
Cc1cccc(C(=O)N2CCC(C(NC(=O)CC(C)C)C(=O)N3CCCCC3)CC2)c1 (configuration not stated) | i
COc1ccc(N2C(=O)C3(CCCCC3)C2C(=O)O)cc1 (configuration not stated) | 7%
COc1ccc(NC(=O)CSc2nc(-c3ccccc3)cc(-c3cc(OC)c(OC)c(OC)c3)c2C#N)c(OC)c1 | 6.3µM*
COCCCNC(=O)CCCN1C(=O)COc2ccc(C(=O)COc3cccc(C)c3C)cc21 | -1%
CCn1cc2nc(SCc3cc(C)ccc3C)n(Cc3ccc(C)cc3)c(=O)c2n1 | 10µM*
Cc1ccccc1N1Cc2c(NCC3CCCCCC3)ncnc2N(C)CC1=O | i
COc1ccc(CC2CN(C(=O)c3ccnc(N)c3)CCO2)cc1 (configuration not stated) | -10%
COc1cccc(O)c1C(=O)NC1CC(c2nnc(Cn3cccn3)n2C)C1 (configuration not stated) | -9%
O=C(CN1C(=O)NC2(CCCCC2)C1=O)NC1CCc2ccccc21 (configuration not stated) | -11%
Cc1ccc(CCNC(=O)CN2C(=O)COc3ccc(S(=O)(=O)N4CCC(C)CC4)cc32)cc1 | -20%
COc1ccc(-c2cn(C)c(=O)n3cc(CN4CCNC(=O)C4)nc23)c(C(F)(F)F)c1 | -38%[44.1 µM]
COc1ccc(CN2C(=O)O[C@@H]3CN(Cc4cnc(C)[nH]4)C[C@@H]32)cc1OC | 1%
COc1ccc2cc1Nc1ccc(cc1)C[C@H](NCc1ccc(C)o1)C(=O)N(C)[C@H](C(=O)NCCC(C)C)C2 | 1µM*
COc1ccc(C2(C(=O)N3CCc4ccccc4C3)CCOCC2)cc1 | -8%
COC1CN(c2cccc(F)c2)C12CCN(C(=O)CCC1CCCC1)CC2 (configuration not stated) | -16%
COc1cccc(CN2CC3(C2)NC(=O)c2ccccc2O3)c1 | -4%[44.1 µM]
CC(C)NC(=O)Cc1csc2nc(-c3ccccc3)cn12 | 40%
CN(C)C1CCN(c2ccc(C(=O)N3CCC(N4CCOCC4)CC3)cn2)C1 (configuration not stated) | 2%
CCCOC(=O)c1c(NC(=O)C(C)Sc2nc(-c3ccccc3)cc(C(F)(F)F)n2)sc(C(=O)N(C)C)c1C (configuration not stated) | 1.1µM*
O=S(=O)(c1ccccc1)N1CCn2c(nnc2[C@@H]2C[C@@H](O)CN2Cc2cccnc2)C1 | 22%
CS(=O)(=O)CC[C@H](NC(=O)C1=C[C@@H](NC(=O)Nc2ccc(F)cc2F)[C@@H](O)[C@H](O)C1)C(N)=O | -10%
Cc1cc(Nc2cccc(Cl)c2)nc2ccc(NC(=O)Cc3ccc(Cl)cc3)cc12 | -24%
CC(=O)NCCCC(=O)N1CCC2(CC1)CC(NC(C)=O)c1ccccc12 (configuration not stated) | 35%
SMILES | Pf Dd2 inh
Cc1ccc(CN(C)Cc2ccc(F)cc2)cc1 | 10%[44.1 µM]
CC1=C(c2ccc(C)c(C)c2)S(=O)(=O)N=C1N1CCC(C(=O)Nc2ccc(Cl)cc2)CC1 | i
COC(=O)CNC(=O)c1nc(-c2ccc(Cl)cc2Cl)c2cnccn12 | -22%
CC(C)NC(=O)N1CCC2(CCCCO2)CC1 | -3%
O=C(NCCCN1CCCc2ccccc21)C1Cn2cccc2C(=O)N1Cc1cccnc1 (configuration not stated) | 8.9µM*
c1ccc(CN2CCC[C@H]2c2nc(-c3ccnc(N4CCOCC4)c3)no2)nc1 | 7.1µM*
Cc1nc2c(c(-c3ccc(O)cc3)n1)CN(C(=O)c1ccc(Cl)nc1)CCC2 | 26%
Cc1nn2c(c1-c1cccnc1N1CCOCC1)N(CC1CC1)CCC2 | i
Cc1nn(C)c(C)c1C(=O)N1CCCn2ccnc2C1c1ccccc1 (configuration not stated) | 21%
Cc1ccc(Nc2c(-c3ccsc3)nc3c(C)cccn23)cc1 | i
Cc1c(CN2CCN(Cc3cccs3)C(CCO)C2)cnn1C (configuration not stated) | -6%
COc1ccccc1-c1nnc([C@H]2CCN(C3CCOCC3)C2)o1 | i
